In the library only some 5.4% were active in any assay of this set; here they are far more common.
IMPase Li inh: qHTS Assay for Identifying the Cell-Membrane Permeable IMPase Inhibitors: Potentiation with Lithium. 210,000 tested, 0.35% active. Potency, µM (series often up to 59.4 µM), without a hit: at the top dose activity, negative = IMPase inhibition, most hits filed as inhibitors. AID 1457, 2008. CHO-M1 cells, IP1 TR-FRET (IP-One), carbachol + lithium;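 further: IP1 builds up when IMPase is blocked and the TR-FRET signal falls; potency means the concentration at half of the fitted maximal effect; plate controls were basal vehicle for no effect and high inhibitor control for full effect; nearly all actives have a fitted effect of over 50% in size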
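Lithium-sensitised IP1 accumulation assay; M1-expressing CHO cells treated 30 min at 37C with compound. Competitive antibody detection by time-resolved FRET followed a 10 min room-temperature lysis step.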
HPGD inh: qHTS Assay for Inhibitors of HPGD (15-Hydroxyprostaglandin Dehydrogenase); 15-hydroxyprostaglandin dehydrogenase [NAD(+)] (Homo sapiens), P15428; purified HPGD, NADH fluorescence kinetic, PGE2 substrate; Potency, µM, for inactives: at the highest dose activity change, negative = inhibition, actives largely listed as inhibitors; 150,000 tested, 4.3% active; AID 894, 2007; active means well fitted inhibition curve with a large enough effect, not every such curve was filed as active; inconclusive means small, poorly fitted or top-dose-only effect, or another doubt; inactive means no such curve, though single readings can be large or run the other way; further: potency means the concentration at half of the fitted maximal effect
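NADH formation kinetics: reaction with 30 uM PGE2 and 1 mM NAD+ (final), 20 nM enzyme, Tris-HCl pH 8 with Tween 20, after 15 min compound preincubation at room temperature. Fluorescence change, last versus first of five reads.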
ALOX12 inhib: qHTS Assay for Inhibitors of 12-hLO (12-human lipoxygenase) | purified 12-hLO, xylenol orange hydroperoxide absorbance | AID 1452, 2008 | 150,000 tested, 0.12% active | Potency, µM (highest dose often 57.1 µM), without a hit: at the top dose activity change, negative = inhibition, actives largely listed as inhibitors | Polyunsaturated fatty acid lipoxygenase ALOX12 (Homo sapiens), P18054; further: potency means the concentration at half of the fitted maximal effect; nearly all actives have a fitted effect of over 55% in size
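Xylenol orange chromogenic assay: hydroperoxide from 12hLO oxidises Fe(II), giving red-shifted Fe(III)-XO absorbance. Conditions: 150 nM enzyme, 40 uM arachidonic acid, 25 mM Hepes pH 7.0, 0.01% Triton X-100, 30 min, room temperature.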
15-hLO-2 inh: qHTS Assay for Inhibitors of 15-hLO-2 (15-human lipoxygenase 2); Polyunsaturated fatty acid lipoxygenase ALOX15B (Homo sapiens), O15296; purified 15hLO-2, xylenol orange hydroperoxide absorbance; Potency, µM (titrated, usually from 57.1 µM), for inactives: top-dose activity change, negative = inhibition, actives largely listed as inhibitors; 110,000 tested, 0.56% active; AID 881, 2007; further: potency means the concentration at half of the fitted maximal effect; nearly all actives have a fitted effect of over 60% in size
Target sequence (O15296 whole entry, looked up): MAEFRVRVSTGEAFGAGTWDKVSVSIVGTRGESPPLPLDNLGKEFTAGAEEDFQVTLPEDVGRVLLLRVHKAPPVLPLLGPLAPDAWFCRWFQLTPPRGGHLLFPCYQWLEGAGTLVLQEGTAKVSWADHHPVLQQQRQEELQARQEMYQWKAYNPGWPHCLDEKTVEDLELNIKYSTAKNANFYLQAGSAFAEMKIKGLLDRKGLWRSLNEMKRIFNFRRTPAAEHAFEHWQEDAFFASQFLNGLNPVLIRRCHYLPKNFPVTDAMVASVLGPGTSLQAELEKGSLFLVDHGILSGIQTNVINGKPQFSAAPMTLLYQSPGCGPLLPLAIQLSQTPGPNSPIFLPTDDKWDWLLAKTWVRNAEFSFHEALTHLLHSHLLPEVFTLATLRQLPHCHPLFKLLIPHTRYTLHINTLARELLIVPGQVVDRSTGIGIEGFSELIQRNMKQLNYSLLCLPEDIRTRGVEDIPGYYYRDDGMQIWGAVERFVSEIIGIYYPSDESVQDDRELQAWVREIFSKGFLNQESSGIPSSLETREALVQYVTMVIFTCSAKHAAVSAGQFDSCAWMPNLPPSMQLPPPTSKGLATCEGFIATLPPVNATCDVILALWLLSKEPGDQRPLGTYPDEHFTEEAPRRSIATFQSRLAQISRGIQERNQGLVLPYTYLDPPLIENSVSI
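Purified human 15hLO-2 (50 nM) preincubated 15 min with compound, then 45 uM arachidonic acid for 90 min at RT in 25 mM Hepes pH 7.5, 0.01% Triton X-100. Hydroperoxide detected by Fe-xylenol orange; 573/405 nm absorbance ratio.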
IMPase inh: qHTS Assay for Identifying the Cell-Membrane Permeable IMPase Inhibitors; 120,000 tested, under 10 active; inhibition (IP1 accumulation), % at 46.1 µM; AID 901, 2007; CHO-M1 cells, IP1 accumulation, HTRF TR-FRET ratio; Inositol monophosphatase 1 (Rattus norvegicus), P97697; active means well fitted curve in the direction sought with a large enough effect in the signal ratio, not every such curve was filed as active; inconclusive means small, poorly fitted or top-dose-only effect, or a change in a side signal; inactive means no such curve, though single readings can be large or run the other way; the % refers to the signal ratio;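 further: cells stimulated with carbachol in lithium chloride buffer; plate controls were DMSO basal wells for no effect and reference inhibitor wells for full effect; higher means more IMPase inhibition seen as more IP1 and lower FRET ratio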
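The IP-One HTRF competitive assay in carbachol-stimulated CHO-M1 cells quantifies cellular IP1. Compounds spanned up to 46 uM final, and activity is expressed as AC50 from concentration-response fits of the ratio and donor data.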
PNC inhibitor: High Content Assay for Compounds that inhibit the Assembly of the Perinucleolar Compartment; AID 2417, 2010; PC3M PTB-GFP, PNC prevalence imaging, 16 h; active compounds read low; 140,000 tested, 3.1% active; activity change (PNC), negative = inhibition, % at 10 µM;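 active means readout at or below -70, meaning at least 70% loss of cells showing the perinucleolar compartment, a nuclear body marking cancer cells; inconclusive means readout between -30 and a set limit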;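 further: plate controls were DMSO wells for no effect and camptothecin positive control wells for full effect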
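Compounds are pinned in duplicate onto adhered PC3M cells stably expressing GFP-tagged PTB and incubated 16 h at 37 C. Cells are then fixed, nuclei stained with Hoechst, and PNC-positive cells counted.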
* marks the source's active call; other numbers are inactive results; ? = inconclusive; · = not tested or not shown; [ ] = remark or other dose. Unless noted, the call rests on the fitted dose curve; in most records, active means well fitted curve in the direction sought with a large enough effect; inconclusive means small, poorly fitted or top-dose-only effect, or another doubt; inactive means no such curve, though single readings can be large; an effect the other way counts as inactive or inconclusive. Unless noted, on the % scale 0 is the no-effect control and ±100 the full control effect.

SMILES	IMPase Li inh	HPGD inh	ALOX12 inhib	15-hLO-2 inh	IMPase inh	PNC inhibitor
COCC(=O)N1CCc2nc(-c3ccc(OC)cc3C)c3c(c2C1)CO[C@@H](c1ccccc1)C3	4.8%	-9.9%	2.8%[11.4 µM]	·	·	·
O=C(O)C/C(=C\c1ccccc1)C(=O)O	8.5%	-14.5%	-2.5%[11.4 µM]	2.9%[11.4 µM]	·	·
OCCNc1ncnc2ccc(Br)cc12	·	·	-7.8%	1.8%	?	21.2
CCNc1ncc2nc(-c3ccc(F)cc3)c(=O)n(C)c2n1	-21.8%	·	·	5.8%	·	·
Cc1cnc(CNc2cc(-c3cccnc3)ncn2)cn1	8.1%	·	·	-5.7%	·	·
O=C(CNc1ccc(Br)cc1)NNC1=NCCC1	1.2%	-0.9%	2.2%	·	·	-113.4*
C/C(=N\Nc1ccc([N+](=O)[O-])cc1)c1ccc(-n2nncc2C)cc1	17.6%	8.91µM*	-3.8%	·	·	-17.4
c1ccc2sc(Sc3ncnc4sccc34)nc2c1	-2.2%	?	1.4%	·	·	?
Cc1nnc(SC(C)C(=O)NCC2CCCO2)n1-c1ccccc1 (stereo not given)	5.8%[38.3 µM]	-6.9%	3.2%	-18.0%	-6.4	?
CC(=O)c1ccc(Oc2ncnc3sccc23)c(CN2CCOCC2)c1	1.1%	25.1µM*	3.1%	·	0.8	-10.5
COc1ccc(C2CC(c3cc(Br)ccc3F)n3nnnc3N2)cc1 (stereo not given)	21.6%[38.3 µM]	-2.6%	-10.2%	-5.6%	6.0	-4.4
CCCCC[C@H](O)/C=C/[C@@H]1[C@@H](C/C=C\CCCC(=O)O)[C@@H](O)C[C@@H]1O	17.9%	-15.5%	0.0%	·	·	·
COc1cc(C2SCCCCCCCCCCSC(c3ccc(O)c(OC)c3)SCCCCCCCCCCS2)ccc1O (stereo not given)	-15.8%	-3.3%	0.2%[11.4 µM]	-3.9%[11.4 µM]	·	·
COc1cccc(CNC(=O)C2CCC(CNS(=O)(=O)c3cccc4nsnc34)CC2)c1 (stereo not given)	-2.6%[38.3 µM]	-25.6%	5.5%	5.0%	13.0	-105.8*
CCNc1ncc2nc(-c3ccc(Cl)cc3)c(=O)n(C3CC3)c2n1	5.01µM*	?	-3.4%	-1.8%	·	·
Cc1cc2oc(C(=O)Nc3ccc(S(=O)(=O)Nc4nccs4)cc3)cc(=O)c2cc1Cl	1.3%	31.6µM*	1.3%	·	0.3	31.7
O=C(CSc1ncccn1)NCc1cccs1	6.9%	·	·	·	·	·
O=C(O)CNC(=O)/C=C/c1c(Cl)cccc1Cl	-8.8%	·	·	·	·	·
C=CC1=C2C=C(C3CC3)N(CCN3CCOCC3)C=C2C(=O)C(C)(OC(=O)c2ccco2)C1=O (stereo not given)	9.4%	-2.0%	-1.4%[11.4 µM]	·	·	·
CCNc1oc(COc2ccccc2F)nc1C#N	-10.3%[38.3 µM]	14.1µM*	-9.1%	-3.9%	4.7	-12.5
Cc1ccc(C(=O)OCn2ncc(Cl)c(Cl)c2=O)cc1	-16.6%[38.3 µM]	28.2µM*	-9.3%	4.1%	-2.6	?
Cc1cccc(CSc2nc3c(c(=O)[nH]2)CCC3)c1	1.0%	·	·	·	-12.1	·
CCN(Cc1ccccc1)C(=O)C1CCC(CNc2c(N3CCOCC3)c(=O)c2=O)CC1 (stereo not given)	-7.3%[38.3 µM]	25.1µM*	4.3%	-4.4%	-0.3	31.5
CCCCCCCCC/C=C/CC1CC(=O)OC1=O (stereo not given)	12.9%	-15.6%	-1.7%	-22.4%	·	·
CCCCOC(=O)Nc1ccc(N(C)C)cc1	17.1%	31.6µM*	0.7%	·	·	?
CC(C(=O)Nc1cc([N+](=O)[O-])ccc1Cl)N1CCN(c2ccc(O)cc2)CC1 (stereo not given)	13.8%	-5.4%	-4.7%	·	1.2	-85.2*
